Measurements reported in PubChem BioAssay AID588448 (NMMLSC, 2011).
Activity calls are given as the source filed them.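 Rule for the calls: active = half-maximal concentration under 30 µM, fit with over 36% top-dose inhibition and error below a fifth of it; inactive = the rest.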

What follows are compounds tested against Integrin alpha-4 (Homo sapiens) (UniProt P13612) (assay: allosteric VLA-4 ligands by LIBS antibody binding, SAR follow-up, U937 cells, powder samples, set 2 (AID 588448)). Details: HUTS-21 LIBS mAb binding, flow cytometry; series mostly up to 66.7 µM.
Sequence of Integrin alpha-4 (Homo sapiens) (P13612 whole entry, looked up): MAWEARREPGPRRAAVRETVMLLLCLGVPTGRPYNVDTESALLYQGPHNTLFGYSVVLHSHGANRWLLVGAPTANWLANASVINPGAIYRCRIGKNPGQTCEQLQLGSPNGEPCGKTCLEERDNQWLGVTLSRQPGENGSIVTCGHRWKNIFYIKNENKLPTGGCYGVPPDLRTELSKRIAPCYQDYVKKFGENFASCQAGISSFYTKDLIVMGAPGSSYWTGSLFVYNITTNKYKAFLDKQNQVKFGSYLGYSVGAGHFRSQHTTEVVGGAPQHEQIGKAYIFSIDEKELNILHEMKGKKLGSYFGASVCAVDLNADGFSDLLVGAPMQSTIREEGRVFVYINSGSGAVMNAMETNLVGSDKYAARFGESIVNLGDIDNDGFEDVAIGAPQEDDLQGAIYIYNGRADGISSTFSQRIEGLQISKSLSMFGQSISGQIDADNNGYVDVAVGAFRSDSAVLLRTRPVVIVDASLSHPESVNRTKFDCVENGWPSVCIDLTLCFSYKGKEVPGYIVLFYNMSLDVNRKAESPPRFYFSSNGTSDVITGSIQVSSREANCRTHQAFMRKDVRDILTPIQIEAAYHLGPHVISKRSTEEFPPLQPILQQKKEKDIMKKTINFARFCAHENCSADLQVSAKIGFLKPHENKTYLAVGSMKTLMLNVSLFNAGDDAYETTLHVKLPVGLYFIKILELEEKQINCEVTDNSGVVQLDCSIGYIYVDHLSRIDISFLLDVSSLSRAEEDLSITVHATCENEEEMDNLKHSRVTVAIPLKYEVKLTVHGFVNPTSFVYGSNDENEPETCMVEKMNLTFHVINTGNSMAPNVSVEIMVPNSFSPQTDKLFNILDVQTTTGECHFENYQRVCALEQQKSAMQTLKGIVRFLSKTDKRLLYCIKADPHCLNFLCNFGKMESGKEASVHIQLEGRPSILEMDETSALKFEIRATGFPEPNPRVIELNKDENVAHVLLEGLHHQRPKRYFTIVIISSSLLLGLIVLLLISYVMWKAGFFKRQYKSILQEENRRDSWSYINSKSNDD
`CC(=O)N(C)Cc1nc2ccccc2n1CCOc1ccc(C)cc1` was tested, and the outcome was “inactive”. With `CCOc1ccccc1N1CC(c2nc3ccccc3n2C)CC1=O` (centres undefined) the outcome was “inactive”. For `CCN1CC(c2nc3ccccc3n2Cc2ccccc2)CC1=O` (centres undefined), the outcome was “inactive”. For `COc1ccc(-c2nn(Cc3ccccc3)cc2C(=O)N2CCC2)cc1`, the outcome was “inactive”. In the case of `CCn1c(C2CC(=O)N(c3ccccc3OC)C2)nc2ccccc21` (centres undefined), the outcome is reported as “inactive”. With `COCC(=O)N1CCC2(CCCN(CCc3ccccc3)C2=O)C1` (centres undefined) the outcome was “inactive”. With `COc1ccc(C2CCCN2C(=O)c2sccc2C)cc1OC` (centres undefined) the outcome was “inactive”. `O=C(c1ccc(OCCN2CCCCC2)cc1)c1c(-c2ccc(O)cc2)sc2cc(O)ccc12` was tested, and the outcome was “inactive”. `COc1cc(OCc2ccccc2)ccc1CN1CCN(C)CC1` was tested, and the outcome was “inactive”. In the case of `CN(Cc1ccco1)C(=O)c1ccc(-n2cnc3ccccc32)cc1`, the outcome is reported as “inactive”. With `O=C1C2CC=CCC2C(=O)N1Cc1csc(Cc2ccccc2)n1` (centres undefined) the outcome was “inactive”. In the case of `Cc1cc(C(=O)N2CCCC2c2nc3ccccc3s2)on1` (centres undefined), the outcome is reported as “inactive”. `Cn1cc(C(=O)N2CCCC2c2nc3ccccc3s2)cn1` (centres undefined) was tested, and the outcome was “inactive”. With `CCn1c(C2CC(=O)N(CCc3ccccc3)C2)nc2ccccc21` (centres undefined) the outcome was “inactive”. `Cc1ccc(C)n1-c1ccc(C(=O)N(C)Cc2ccco2)cc1` was tested, and the outcome was “inactive”. With `Cc1ccc(-c2nc(CN3C(=O)C4CC=CCC4C3=O)cs2)cc1` (centres undefined) the outcome was “inactive”. `CCN1CC(c2nc3ccccc3n2CCOc2ccccc2)CC1=O` (centres undefined) was tested, and the outcome was “inactive”. In the case of `Cc1cc(C(=O)N2CCCC2c2ccc3c(c2)OCCO3)sc1C` (centres undefined), the outcome is reported as “inactive”. `COCCn1c(C2CC(=O)N(c3ccccc3C)C2)nc2ccccc21` (centres undefined) was tested, and the outcome was “inactive”. `CN1CC(c2nc3ccccc3n2CCOc2ccccc2)CC1=O` (centres undefined) was tested, and the outcome was “inactive”. For `CSc1ccccc1OCc1cc(C(=O)N2CCCC2)no1`, the outcome was “inactive”. `CCOCCn1c(C2CC(=O)N(c3ccccc3)C2)nc2ccccc21` (centres undefined) was tested, and the outcome was “inactive”. With `COCCn1c(C2CC(=O)N(c3cccc(C)c3)C2)nc2ccccc21` (centres undefined) the outcome was “inactive”. For `Cc1nc2ccccc2n1CCc1noc(COc2ccccc2)n1`, the outcome was “inactive”. `COc1ccccc1N1CCN(CC(=O)c2ccc(F)cc2)CC1` was tested, and the outcome was “inactive”. With `Cc1nc(C)c(C(=O)N2CCCC2c2nc3ccccc3s2)s1` (centres undefined) the outcome was “inactive”. For `COc1ccccc1Cn1c(C2CC(=O)N(C)C2)nc2ccccc21` (centres undefined), the outcome was “inactive”. In the case of `COCCn1c(C2CC(=O)N(Cc3ccco3)C2)nc2ccccc21` (centres undefined), the outcome is reported as “inactive”. `Cc1oc(-c2cccs2)nc1CN1C(=O)C2CC=CCC2C1=O` (centres undefined) was tested, and the outcome was “inactive”.
